Measurements published in PubChem BioAssay (NCATS).
Records with an inconclusive call do not appear. Calls of active or inactive are those of the source. Calls follow the shape of the dose curve; as a rule, active = well fitted inhibition curve with a large enough effect; inconclusive = small, poorly fitted or top-dose-only effect; inactive = flat fitted curve, though single readings scatter.

Experiments:
Test in all cases: qHTS profiling for inhibitors of Plasmodium falciparum proliferation (AID 504749); also: nearly all actives have a fitted effect of over 60% in size
Conditions in all cases: P. falciparum in erythrocytes, SYBR Green DNA, 72 h; series mostly up to 28.7 µM
CP250 = system: CP250
Method in brief: (§1)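 Infected RBCs, 0.3% parasitemia/2.5% Hct final; cpd 72 h, 37 C, 5% CO2; lysis buffer with saponin/triton/SYBR Green I, o/n RT dark; FI 485/535; norm. to artemisinin (0.29 uM) and DMSO.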

CP252 = system: CP252
Method in brief: as §1

CP256 = system: CP256
Method in brief: as §1

CP260 = system: CP260
Method in brief: as §1

CP262 = system: CP262
Method in brief: as §1

CP265 = system: CP265
Method in brief: as §1

CP266 = system: CP266
Method in brief: as §1

CP269 = system: CP269
Method in brief: as §1

CP286 = system: CP286
Method in brief: as §1

CP268 = system: CP268
Method in brief: as §1

Measured: Potency
Potency is read from the fitted curve at half-maximal effect.

CCN1CCc2nc(N)oc2CC1
not listed: CP268
inactive: all other assays above

NC(=O)c1cn(Cc2c(F)cccc2F)nn1
inactive: all assays above

COc1ccc([C@@H]2Sc3ccccc3N(CCN(C)C)C(=O)[C@@H]2OC(C)=O)cc1
inactive: all assays above

CC(C(=O)O)c1ccc(CC2CCCC2=O)cc1 (stereo not drawn)
inactive: all assays above

CCCCOCCOCCOCc1cc2c(cc1CCC)OCO2
not listed: CP266
inactive: all other assays above

Nc1nc(N)c2nc(-c3ccccc3)c(N)nc2n1
inactive: all assays above

CN1CCN(CC(=O)N2c3ccccc3C(=O)Nc3cccnc32)CC1
not listed: CP266
inactive: all other assays above

CN(C)CCOC(=O)COc1ccc(Cl)cc1
not listed: CP266
inactive: all other assays above

c1cnc(N2CCN(Cc3ccc4c(c3)OCO4)CC2)nc1
inactive: all assays above

CC(=O)OCC1=C(C(=O)O)N2C(=O)[C@@H](NC(=O)Cc3cccs3)[C@H]2SC1
inactive: all assays above

Cc1ccc(S(=O)(=O)NC(=O)NN2CCCCCC2)cc1
not listed: CP262
inactive: all other assays above

CCN(CC)CCNC(=O)c1cc(S(C)(=O)=O)ccc1OC
not listed: CP266 | CP269 | CP268
inactive: all other assays above

CCN(CC)CCNC(=O)c1ccc(NC(C)=O)cc1
not listed: CP266
inactive: all other assays above

OCCN1CCN(CC/C=C2/c3ccccc3Sc3ccc(C(F)(F)F)cc32)CC1
active: CP250 12.6 µM | CP252 7.94 µM | CP256 3.98 µM | CP260 12.6 µM | CP262 6.01 µM | CP268 13.5 µM | CP269 4.78 µM | CP286 8.91 µM

CN(C)CCCN1c2ccccc2Sc2ccc(C(F)(F)F)cc21
not listed: CP260 | CP286
inactive: all other assays above

CC(N=C(NC#N)Nc1ccncc1)C(C)(C)C (stereo not drawn)
not listed: CP262
inactive: all other assays above

C[C@H](CS)C(=O)N1CCC[C@H]1C(=O)O
inactive: all assays above

NC(=Nc1ccccc1)Nc1ccccc1
inactive: all assays above

Nc1ncn([C@@H]2O[C@H](CO)[C@@H](O)[C@H]2O)c(=O)n1
inactive: all assays above

O=C1NCN(c2ccccc2)C12CCN(CCCC(c1ccc(F)cc1)c1ccc(F)cc1)CC2
active: CP250 10 µM | CP252 7.08 µM | CP256 5.01 µM | CP260 10 µM | CP265 5.62 µM | CP268 8.49 µM | CP286 7.08 µM
inactive: CP262

NC1=NCC2c3ccccc3Cc3ccccc3N12 (stereo not drawn)
inactive: all assays above

COCC(=O)O[C@]1(CCN(C)CCCc2nc3ccccc3[nH]2)CCc2cc(F)ccc2[C@@H]1C(C)C
active: CP250 4.47 µM | CP252 4.47 µM | CP256 4.47 µM | CP260 1.58 µM | CP262 6.75 µM | CP265 4.47 µM | CP266 6.75 µM | CP268 5.36 µM | CP269 2.69 µM | CP286 1.58 µM

NC(Cc1ccc(Cl)cc1)C(=O)O (stereo not drawn)
inactive: all assays above

Cc1ccc(=O)n(-c2ccccc2)c1
not listed: CP266
inactive: all other assays above

CCCCNc1ccc(C(=O)OCCN(C)C)cc1
not listed: CP266
inactive: all other assays above

CC(=O)[C@]1(O)Cc2c(O)c3c(c(O)c2[C@@H](O[C@H]2C[C@H](N)[C@H](O)[C@H](C)O2)C1)C(=O)c1ccccc1C3=O
active: CP250 6.31 µM | CP252 7.94 µM | CP256 10 µM | CP260 2 µM | CP262 12 µM | CP266 8.49 µM | CP268 9.53 µM | CP269 10.7 µM | CP286 1.41 µM

CC(C)(Oc1ccc(CCNC(=O)c2ccc(Cl)cc2)cc1)C(=O)O
inactive: all assays above

CN(C)C/C=C(/c1ccc(Br)cc1)c1cccnc1
inactive: all assays above

Nc1c2c(nc3ccccc13)CCCC2O (stereo not drawn)
inactive: all assays above

CC(C)COCC(CN(Cc1ccccc1)c1ccccc1)N1CCCC1 (stereo not drawn)
inactive: CP250 | CP252 | CP256 | CP262 | CP265 | CP266

CSc1ccc(C(=O)c2[nH]c(=O)[nH]c2C)cc1
inactive: all assays above

CN(C)C(=O)Oc1cccc([N+](C)(C)C)c1
inactive: all assays above

O=C(O)CCCCCCCC(=O)O
inactive: all assays above

COc1ccc(CN(CCN(C)C)c2ccccn2)cc1
not listed: CP265 | CP266
inactive: all other assays above

CCN(CC)CCCN(c1ccccc1)C1Cc2ccccc2C1
active: CP250 7.94 µM | CP252 10 µM | CP256 4.47 µM | CP260 2.82 µM | CP265 3.98 µM | CP266 8.49 µM | CP268 7.57 µM | CP269 10.7 µM | CP286 5.01 µM

O=C(O)CN(CCN(CC(=O)O)CC(=O)O)CCN(CC(=O)O)CC(=O)O
active: CP256 11.2 µM
not listed: CP262 | CP265 | CP268
inactive: all other assays above

CCCCNc1c(C(=O)OCC)c(C)nc2c1cnn2CC
not listed: CP260
inactive: all other assays above

CCCC(C(=O)OCCN(CC)CC)(c1ccccc1)c1ccccc1
active: CP265 10 µM | CP269 12 µM | CP286 12.6 µM

CCCN1C[C@H](CSC)C[C@@H]2c3cccc4[nH]cc(c34)C[C@H]21
inactive: CP250 | CP262 | CP266 | CP269
active: CP256 8.91 µM

CN1C[C@H](C(=O)N[C@]2(C)O[C@@]3(O)[C@@H]4CCCN4C(=O)[C@H](Cc4ccccc4)N3C2=O)C[C@@H]2c3cccc4[nH]cc(c34)C[C@H]21
active: CP268 15.1 µM | CP269 8.49 µM

c1cc(CN2CCCCC2)cc(OCCCNc2nc3ccccc3s2)c1
inactive: CP262

CNCCC(Oc1ccccc1OC)c1ccccc1 (stereo not drawn)
inactive: CP250 | CP262 | CP266

O=C(CCCN1CCC(O)(c2cccc(C(F)(F)F)c2)CC1)c1ccc(F)cc1
active: CP250 10 µM | CP260 11.2 µM | CP262 10.7 µM | CP265 10 µM | CP286 10 µM

Cc1nc2sccn2c(=O)c1CCN1CCC(=C(c2ccc(F)cc2)c2ccc(F)cc2)CC1
inactive: CP256 | CP266 | CP268

CC1=C(C)C(=O)C(CCCCC#CCCCC#CCO)=C(C)C1=O
active: CP265 10 µM | CP286 11.2 µM

CCn1cc(C(=O)O)c(=O)c2cc3c(cc21)OCO3
not listed: CP260
inactive: all other assays above

C[n+]1cc2c3c(ccc2c2ccc4cc5c(cc4c21)OCO5)OCO3
inactive: CP250 | CP266 | CP268 | CP269 | CP286

C=CCc1ccccc1OCC(O)CNC(C)C (stereo not drawn)
inactive: CP250 | CP262 | CP266

CN(C)CCCN1c2ccccc2Sc2ccccc21
active: CP265 2.82 µM
inactive: CP262 | CP266

CCOC(=O)C1=C(C)NC(C)=C(C(=O)OC)C1c1cccc([N+](=O)[O-])c1 (stereo not drawn)
active: CP252 11.2 µM
inactive: CP266

CN(C)CC/C=C1\c2ccccc2COc2ccccc21
active: CP265 11.2 µM
inactive: CP250 | CP256 | CP262 | CP266

Brc1c(NC2=NCCN2)ccc2nccnc12
not listed: CP260 | CP265
inactive: all other assays above

CCc1cccc(N(C)C(N)=Nc2cccc3ccccc23)c1
active: CP286 8.91 µM
inactive: CP262

CCOC(=O)c1cnc2c(cnn2CC)c1NN=C(C)C
not listed: CP260 | CP286 | CP268
inactive: all other assays above
